Source: PubChem BioAssay AID371 (SRMLSC, 2006)
About 280 (8.5%) of roughly 3,300 compounds were called active. The list comes from a sample in which actives are over-represented; it also holds similar structures and randomly drawn compounds. Values without a mark were called inactive.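 How the source made its calls: active means mean growth inhibition over the two runs of 50% or more; inactive means mean growth inhibition under 50%.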

Test: A549 NSCLC cell proliferation inhibitors – ATP luminescence, human non-small cell lung line, primary screen (AID 371);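 further: compound exposure lasted 72 h before the ATP read; 0% = untreated cell signal and 100% = no luminescence left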
Details: at 10 µM, stronger effect = higher value

Row | SMILES | growth inhibition
1 | CN1CCN(CCC(=O)N2c3ccccc3Sc3ccc(Cl)cc32)CC1 | 13.4%
2 | O=C(N(c1ccccc1)c1ccccc1)n1ccnc1 | 7.93%
3 | Cn1c(=O)c2c(nc(Oc3ccc4c(c3)OCO4)n2Cc2ccc(Br)cc2)n(C)c1=O | 38%
4 | COc1ccc(C2=CC(c3cccc(OC)c3)n3nnnc3N2)cc1 (centres undefined) | 27.1%
5 | O=C(O)C1CSC(CCc2ccccc2)N1 (centres undefined) | 5.85%
6 | COCCNC(=O)c1c(N)n(/N=C/c2cccs2)c2nc3ccccc3nc12 | 6.53%
7 | O=C1c2ccccc2C(=O)N1CCN1CCc2ccccc21 | 8.36%
8 | C=CC[N+](C)(C)CCCNC(=O)/C=N/O | -6.91%
9 | CCc1nc2n[nH]c(N)c2c2c1CSC(C)(C)C2 | 12.5%
10 | COC(=O)c1cc2c(=O)n3cccc(C)c3nc2n(Cc2cccnc2)c1=N | 2.48%
11 | Clc1ccc(-c2nnc3sc(Cc4cccs4)nn23)c(Cl)c1 | 52.8% (active)
12 | CCn1cc(C(=O)NCCCN(C)C)c(=O)c2cc(F)c(N3CCN(C)CC3)cc21 | 8.61%
13 | COc1cccc(OC)c1C(=O)Nc1nc2ccc(S(C)(=O)=O)cc2s1 | 11.2%
14 | Cc1cccc(-c2nc(C#N)c(NC3CCCCC3)o2)c1 | 34.3%
15 | Cn1c(=O)c2c(nc(NCc3ccco3)n2CCc2ccccc2)n(C)c1=O | 34.5%
16 | O=C1c2ccccc2C(=O)N1CC1c2ccccc2CCN1C(=O)N1CCOCC1 (centres undefined) | 5.08%
17 | O=C1CC(c2ccco2)CC(O)=C1C=NCCN1CCN(C2CC(=O)N(c3ccccc3)C2=O)CC1 (centres undefined) | 11.7%
18 | CCCCOc1ccc(C(=O)NCC(=O)NCC(=O)OCC)cc1 | 40.7%
19 | O=c1c(O)c(-c2ccc(O)cc2O)oc2cc(O)cc(O)c12 | 4.21%
20 | CCCN(CCC)C(=O)CC(c1ccc(F)cc1)c1ccco1 (centres undefined) | 38.5%
21 | COc1cc2[nH]c3c(=O)n(CCN(C(C)C)C(C)C)cnc3c2cc1OC | 5.76%
22 | CCOc1ccc(N=C2C(=O)N(CN3CCOCC3)c3ccccc32)cc1 | 20.3%
23 | CNCCC(Oc1ccc(C(F)(F)F)cc1)c1ccccc1 (centres undefined) | 91.3% (active)
24 | CN(C)CCCN1c2ccccc2Sc2ccc(C(F)(F)F)cc21 | 90.7% (active)
25 | Cc1c(Cl)c(C(F)(F)F)nn1CC(=O)N1CCSCC1 | 8.88%

Row | SMILES | growth inhibition
26 | CCc1ccc(NC(=O)CSC2=C(C#N)C(c3ccco3)C3=C(CCCC3=O)N2)cc1 (centres undefined) | 44.8%
27 | Cc1ccc(-n2ncc3c(NCc4ccc5c(c4)OCO5)ncnc32)c(C)c1 | 52.8% (active)
28 | CC(O)(C#CCN1CCOCC1)c1ccccc1 (centres undefined) | 2.79%
29 | COc1ccc(CCn2c(=N)c(C(=O)NCc3ccco3)cc3c(=O)n4ccccc4nc32)cc1 | 61.2% (active)
30 | Cn1c(N2CCOCC2)nc2c1c(=O)n(Cc1ccc(Cl)cc1)c(=O)n2C | 17.2%
31 | Cc1ccc(S(=O)(=O)/C(C#N)=C/c2c(N3CCN(C)CC3)nc3c(C)cccn3c2=O)cc1 | -1.01%
32 | COC(=O)c1ccc(Cn2c(O)c(N=O)c3ccccc32)o1 | 8.55%
33 | COc1ccc(OC)c(C2C(C(=O)c3sc(C)nc3C)=C(O)C(=O)N2CCN2CCOCC2)c1 (centres undefined) | 5.82%
34 | O=C(O)CCSc1ccc2ccccc2n1 | 1.45%
35 | CCN(CC)CCN1C(=O)C(O)=C(C(=O)c2cc3ccccc3o2)C1c1cccnc1 (centres undefined) | -1.01%
36 | COC(=O)c1[nH]c2cc(OC)ccc2c1NC(=O)CCN1CCCC(C)(C)C1 | -5.32%
37 | COc1cccc(-c2nnc3sc(-c4ccccc4)nn23)c1 | 8.34%
38 | O=C(Nc1cccnc1)c1cccnc1 | -4.29%
39 | COC(=O)CN1C2(C#N)CCCCC2CC2CCCCC21C#N (centres undefined) | 5.83%
40 | C=CCn1c(SCC(=O)OC)nc2sc3c(c2c1=O)CCN(C)C3 | 0.89%
41 | O=C(NCCCNCc1ccccc1)/C(=N\O)c1ccccc1 | 1.98%
42 | CCOC(=O)c1c(CNCCN(CC)CC)n(C)c2cc(Br)c(OC)cc12 | 33.7%
43 | Cc1ccc2[nH]c3c(c2c1)CN(C(=O)CN1CCCc2ccccc21)CC3 | 69% (active)
44 | CCCOc1ccccc1C(=O)NCCCC(=O)O | -12.4%
45 | CC(NCCC(c1ccccc1)c1ccccc1)c1ccccc1 (centres undefined) | 90.6% (active)
46 | CCSc1nnc(NC(=O)NC(CC)(C(F)(F)F)C(F)(F)F)s1 | 82.1% (active)
47 | CC(=O)NC1(C(F)(F)F)C(=O)Nc2c1c(=O)n(C)c(=O)n2C (centres undefined) | 0.54%
48 | COc1ccc(C(=O)N2CCCC(c3ccccc3)C2)cc1 (centres undefined) | 19%
49 | COC(=O)CNC(=O)c1c(C)cc(=O)oc1C | 0.81%
